From PubChem BioAssay (Tox21) come the findings set out here.

Where “and” joins values, the source holds several entries; their conditions need not be identical. Equal entries are not always repeated. Inconclusive results are not listed. More than one record can exist for a structure, and the calls need not agree. Calls of active or inactive are those of the source. Unless noted, the call rests on the fitted dose curve; in most records, active means well fitted curve in the direction sought with a large enough effect in the repeat runs; inconclusive means weak or mixed curves; inactive means no such curve, though single readings can be large; an effect the other way counts as inactive or inconclusive.

Test [1] can be described thus: qHTS assay to identify small molecule agonists of the peroxisome proliferator-activated receptor delta (PPARd) signaling pathway - cell viability counter screen (AID 743211). Further: nearly all actives have a fitted effect of over 55% in size. Further: potency means the concentration at half of the fitted maximal effect. In a few lines:
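Viability of GeneBLAzer PPARd UAS-bla HEK293H cells was assessed after 17 h compound incubation at 37C, using CellTiter-Glo reagent added after the reporter read and luminescence recorded 30 min later.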
A general note: qHTS replaces the single test concentration by a dilution series.

In test [2] the target is Peroxisome proliferator-activated receptor delta (Homo sapiens) (UniProt Q03181). Put plainly: qHTS assay to identify small molecule agonists of the peroxisome proliferator-activated receptor delta (PPARd) signaling pathway (AID 743212; calls by dose curve). In a few lines: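 Read-out: beta-lactamase FRET fluorescence after 2 h room-temperature incubation with LiveBLAzer B/G substrate. Cells were HEK293H carrying a UAS-bla reporter for PPARd, treated at 37 C with DMSO-dissolved compounds.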
Peroxisome proliferator-activated receptor delta (Homo sapiens), sequence (Q03181 whole entry, looked up): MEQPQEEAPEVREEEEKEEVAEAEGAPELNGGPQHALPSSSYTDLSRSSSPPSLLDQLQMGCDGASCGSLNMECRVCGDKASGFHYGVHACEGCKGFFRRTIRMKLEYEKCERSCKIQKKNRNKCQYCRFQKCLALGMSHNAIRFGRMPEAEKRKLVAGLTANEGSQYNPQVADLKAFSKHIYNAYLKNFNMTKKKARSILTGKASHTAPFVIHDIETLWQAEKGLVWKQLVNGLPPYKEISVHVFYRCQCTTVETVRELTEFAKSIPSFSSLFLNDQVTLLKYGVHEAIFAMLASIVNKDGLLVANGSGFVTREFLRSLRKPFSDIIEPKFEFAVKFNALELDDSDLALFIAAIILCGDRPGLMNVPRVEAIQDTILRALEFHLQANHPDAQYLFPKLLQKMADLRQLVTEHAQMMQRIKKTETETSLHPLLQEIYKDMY

Test [3] in a line: qHTS assay to identify small molecule antagonists of the peroxisome proliferator-activated receptor delta (PPARd) signaling pathway - cell viability counter screen (AID 743213). Further: nearly all actives have a fitted effect of over 50% in size. In a few lines:
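Cytotoxicity counter screen: CellTiter-Glo luminescence read 30 min after addition, in the same wells as the reporter assay. There, PPARd UAS-bla HEK293H cells (3000/well) were treated 17 h at 37 C with compound and 300 nM L165041.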

For test [4], the target named is Peroxisome proliferator-activated receptor delta (Homo sapiens) (UniProt Q03181). Kind of test: qHTS assay to identify small molecule antagonists of the peroxisome proliferator-activated receptor delta (PPARd) signaling pathway (AID 743215; active means well fitted inhibition curve with a large enough effect in the signal ratio in the repeat runs, not every such curve was filed as active; the % refers to the signal ratio;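 further: cells stimulated with agonist L165041 at 300 nM final during compound exposure; series mostly up to about 62 µM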). In a few lines:
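Screen format: qHTS, antagonist mode. HEK293H PPARd-bla cells received compound and 300 nM L165041 (final), 17 h, 37 C. Beta-lactamase detected via FRET substrate fluorescence, 2 h, room temperature.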

A short description of test [5]: qHTS assay to identify small molecule agonists of the farnesoid-X-receptor (FXR) signaling pathway - cell viability counter screen (AID 743218). Further: nearly all actives have a fitted effect of over 45% in size. In a few lines:
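Same-well cytotoxicity check on FXR-UAS-bla HEK 293T cells: 5 h attachment, 16 h compound at 37 C, CellTiter-Glo luminescence read at room temperature after 30 min.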

A short description of test [6]: qHTS assay to identify small molecule antagonists of the farnesoid-X-receptor (FXR) signaling pathway - cell viability counter screen (AID 743221; active means well fitted cell-killing curve with a large enough effect in the repeat runs, not every such curve was filed as active; further: nearly all actives have a fitted effect of over 50% in size). In a few lines: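 Quantitative HTS of the Tox21 10K library run in parallel with the beta-lactamase reporter read. HEK 293T cells carrying a UAS-driven bla reporter got compound and 50 uM CDCA (final) for 16 h; ATP-based luminescence followed.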

Test [7] is described as follows: qHTS assay to identify small molecule agonists of the vitamin D receptor (VDR) signaling pathway - cell viability counter screen (AID 743224). Further: series mostly up to about 63 µM; nearly all actives have a fitted effect of over 50% in size. In a few lines:
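Counter screen for cytotoxicity: VDR-bla cells at 2,000 cells/well, 16 h compound exposure, then CellTiter-Glo luminescence after the beta-lactamase measurement.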

Test [8] can be described thus: qHTS assay to identify small molecule antagonists of the vitamin D receptor (VDR) signaling pathway - cell viability counter screen (AID 743225). Further: nearly all actives have a fitted effect of over 50% in size. In a few lines:
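Cells (VDR-UAS-bla HEK 293T) are plated, rested 4 h at 37C, dosed with compound and 3 nM final 1-alpha,25-dihydroxy vitamin D3, and incubated 16 h. Viability is taken from CellTiter-Glo luminescence in the reporter wells.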

Test [9] is described as follows: qHTS assay to identify small molecule agonists of the NFkB signaling pathway (AID 1159509; active means well fitted curve in the direction sought with a large enough effect in the signal ratio in the repeat runs, not every such curve was filed as active; the % refers to the signal ratio; further: series mostly up to about 61 µM). In a few lines:
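Beta-lactamase reporter assay run in quantitative high-throughput format on an NF-kB-responsive ME-180 line, with 5 hr compound treatment and a FRET-based blue/green fluorescence readout.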

Test [10] in a line: qHTS assay to identify small molecule agonists of the NFkB signaling pathway - cell viability counter screen (AID 1159515; calls by dose curve; further: series mostly up to about 61 µM; nearly all actives have a fitted effect of over 55% in size). In a few lines:
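Counter screen run alongside the NFkB-bla agonist assay: ME-180 reporter cells exposed to compounds for 5 hr, then lysed with CellTiter-Glo in the same wells. Luminescence, read after 30 min, reflects viable cells.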

Test [11] in a line: qHTS assay to identify small molecule agonists of the endoplasmic reticulum stress response signaling pathway (AID 1159516; active means well fitted activation curve with a large enough effect in the signal ratio in the repeat runs, not every such curve was filed as active; the % refers to the signal ratio). In a few lines:
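For this screen, HeLa cells stably carrying beta-lactamase under the ER stress response element received test compounds, positive controls or DMSO for 5 hr at 37 C; B/G FRET substrate was then added and dual-wavelength emission recorded.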

The nature of test [12]: qHTS assay to identify small molecule agonists of the endoplasmic reticulum stress response signaling pathway - cell viability counter screen (AID 1159517; calls by dose curve). In a few lines:
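Steps: seed 1,500 ESRE-bla HeLa cells per well; incubate overnight at 37 C, 5% CO2; add compounds in DMSO for 5 hr; run FRET substrate 2 hr RT; add CellTiter-Glo, wait 30 min, read luminescence.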

Test [13] in a line: qHTS assay to identify small molecule antagonists of the retinoid-related orphan receptor gamma (ROR-gamma) signaling pathway - cell viability counter screen (AID 1159520). Further: nearly all actives have a fitted effect of over 50% in size. In a few lines: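 Tet-on ROR gamma CHO cells were given compounds for 2 hr, then doxycycline hyclate at 1 uM final, and incubated 16 hr at 37 C. Viability was measured as ATP content by CellTiter-Glo luminescence.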

For test [14], the target named is Nuclear receptor ROR-gamma (Homo sapiens) (UniProt P51449). Kind of test: qHTS assay to identify small molecule antagonists of the retinoid-related orphan receptor gamma (ROR-gamma) signaling pathway (AID 1159521; further: nearly all actives have a fitted effect of over 50% in size; further: potency means the concentration at half of the fitted maximal effect). In a few lines: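 RORγ antagonism is scored from reduced reporter luminescence in Tet-on CHO cells. Induction used 1 uM final doxycycline hyclate for 16 h at 37 C, following a 2 h compound exposure.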

Test [15] can be described thus: qHTS assay to identify small molecule agonists of the AP-1 signaling pathway (AID 1159526; calls by dose curve).
For test [16], the target named is Bile acid receptor (Homo sapiens) (UniProt Q96RI1). Put plainly: qHTS assay to identify small molecule antagonists of the farnesoid-X-receptor (FXR) signaling pathway (AID 743217; active means well fitted inhibition curve with a large enough effect in the signal ratio in the repeat runs, not every such curve was filed as active; the % refers to the signal ratio). In a few lines: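 Quantitative HTS, beta-lactamase reporter format: FXR-UAS-bla HEK 293T cells co-treated 16 h at 37 °C with compounds and 50 uM final chenodeoxycholic acid, then read by B/G FRET fluorescence.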
Bile acid receptor (Homo sapiens), sequence (Q96RI1 whole entry, looked up): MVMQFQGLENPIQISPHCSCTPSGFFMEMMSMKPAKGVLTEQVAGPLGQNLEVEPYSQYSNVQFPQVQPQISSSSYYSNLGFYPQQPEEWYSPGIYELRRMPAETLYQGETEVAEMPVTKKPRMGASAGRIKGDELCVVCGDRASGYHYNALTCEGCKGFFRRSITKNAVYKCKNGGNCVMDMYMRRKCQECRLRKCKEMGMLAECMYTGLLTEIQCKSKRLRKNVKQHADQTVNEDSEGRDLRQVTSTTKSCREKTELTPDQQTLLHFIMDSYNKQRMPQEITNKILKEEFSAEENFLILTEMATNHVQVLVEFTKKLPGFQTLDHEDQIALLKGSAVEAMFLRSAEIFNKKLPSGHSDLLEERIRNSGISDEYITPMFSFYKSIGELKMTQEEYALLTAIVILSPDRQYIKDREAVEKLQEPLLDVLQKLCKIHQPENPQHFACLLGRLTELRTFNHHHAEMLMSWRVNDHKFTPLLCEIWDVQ

Test [17] shares this target. Put plainly: qHTS assay to identify small molecule agonists of the farnesoid-X-receptor (FXR) signaling pathway (AID 743220; active means well fitted activation curve with a large enough effect in the signal ratio in the repeat runs, not every such curve was filed as active; the % refers to the signal ratio). In a few lines: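 FXR-UAS-bla HEK 293T cells carrying a UAS-driven beta-lactamase reporter were plated for 5 h at 37C/5% CO2, then exposed to DMSO-dissolved Tox21 10K compounds for 16 h at 37C. A LiveBLAzer B/G FRET substrate was loaded for 2 h at room temperature before fluorescence reading.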

Test [18] addresses Vitamin D3 receptor (Homo sapiens) (UniProt P11473). Kind of test: qHTS assay to identify small molecule agonists of the vitamin D receptor (VDR) signaling pathway (AID 743222; calls by dose curve). In a few lines: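 Using LiveBLAzer B/G FRET detection, agonism was scored in VDR-bla cells exposed overnight (16 h, 37C) to DMSO-dissolved compounds; substrate incubation was 2 h at room temperature.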

The target is the same in test [19]. Put plainly: qHTS assay to identify small molecule antagonists of the vitamin D receptor (VDR) signaling pathway (AID 743223; active means well fitted inhibition curve with a large enough effect in the signal ratio in the repeat runs, not every such curve was filed as active; the % refers to the signal ratio). In a few lines:
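Fluorescence from LiveBLAzer B/G FRET substrate, read after 2 h at room temperature, reflects beta-lactamase reporter activity in VDR-bla cells treated 16 h at 37C with compounds and agonist 1alpha,25-dihydroxyvitamin D3 (3 nM final).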

Test [20] is described as follows: qHTS assay to identify small molecule agonists of the AP-1 signaling pathway - cell viability counter screen (AID 1159525; calls by dose curve; further: nearly all actives have a fitted effect of over 55% in size). In a few lines:
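Same-well cytotoxicity counter screen of the Tox21 10K library in ME-180 cells. The readout is ATP-dependent luminescence after 5 h compound treatment. Data are normalised to DMSO and tetra n-octyl ammonium bromide controls.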

Vitamin D3 receptor (Homo sapiens), sequence (P11473 whole entry, looked up): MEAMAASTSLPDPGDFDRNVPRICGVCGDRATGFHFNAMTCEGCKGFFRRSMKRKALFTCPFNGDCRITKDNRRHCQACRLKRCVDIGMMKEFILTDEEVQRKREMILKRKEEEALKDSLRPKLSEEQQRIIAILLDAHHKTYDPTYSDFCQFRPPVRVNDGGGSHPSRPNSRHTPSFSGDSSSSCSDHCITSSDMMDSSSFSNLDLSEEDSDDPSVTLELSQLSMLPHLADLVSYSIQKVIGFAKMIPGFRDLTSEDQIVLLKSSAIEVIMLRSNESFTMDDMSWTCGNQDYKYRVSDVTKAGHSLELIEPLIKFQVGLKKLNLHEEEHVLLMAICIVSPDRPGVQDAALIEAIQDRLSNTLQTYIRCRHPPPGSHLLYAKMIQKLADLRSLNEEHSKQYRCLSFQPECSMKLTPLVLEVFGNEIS

For the compound `C#C[C@]1(O)CC[C@H]2[C@@H]3CCc4cc(O)ccc4[C@H]3CC[C@@]21C`, the Potency result in test [1], in test [3], in test [5], in test [7], in test [12] and in test [15] was “inactive” each time. Also, the compound was called inactive in test [2], in test [4], in test [6], in test [8], in test [9] and in test [10]. Moreover, the call in [11] and in test [13] was inactive. For the same compound, in [14], the Potency was 30.4 µM (active) and inactive.
Turning to `Nc1cccc(N)c1`, the Potency result in test [1], in [3], in [16], in test [5], in [19] and in test [7] was “inactive” throughout. The Potency result in test [12], in [14] and in test [15] was “inactive” in each case. The result in test [17], in [6], in test [18], in [8], in test [9] and in [10] was inactive. Moreover, the outcome in test [11] and in test [13] was inactive.
As for `C=CC(=O)NC(C)(C)CS(=O)(=O)O`, the Potency result in test [1], in test [3], in [5], in test [19], in test [7] and in test [12] was “inactive” in each case. The Potency entry in test [14] and in test [15] was “inactive” throughout. In addition, the result in test [2], in test [4], in test [6], in [18], in test [8] and in [9] was inactive. Besides, the compound was classed as inactive in test [10], in [13] and in [20].
For the compound `Cc1ccc(O)c(-n2nc3ccccc3n2)c1`, the Potency result in [1], in [3], in [16], in test [5], in test [19] and in test [7] was “inactive” throughout. The Potency result in test [12], in test [14] and in test [15] was “inactive” each time. The call in test [2], in test [4], in [6], in [18], in test [8] and in [9] was inactive. The result in [10], in test [13] and in [20] was inactive.
As to `NC(=O)N1c2ccccc2C=Cc2ccccc21`, the Potency entry in test [1], in test [3], in test [5], in [7], in test [12] and in [14] was “inactive” in each case. The Potency entry in test [15] is “inactive”. The result in test [2], in test [4], in test [6], in [8], in [9] and in test [10] was inactive. Also, the call in test [11] and in [13] was inactive.
`CC(C)(C)CC(C)(C)c1ccc(O)c(-n2nc3ccccc3n2)c1`: the Potency was 49.7 µM (active) and 49 µM (active) in [1]; 49.2 µM (active) and inactive in [14]. In addition, the result in test [2], in test [4], in test [6], in [18], in [8] and in test [9] was inactive. In addition, the compound was called inactive in test [10], in test [11] and in [13]. For the same compound, the Potency result in [3], in test [19], in test [7], in [12] and in test [15] was “inactive” in each case.
Turning to `Cc1cccc(C)c1O`, the Potency result in test [1], in test [3], in [5], in test [19], in [7] and in test [12] was “inactive” in each case. In addition, the Potency result in [14] and in [15] was “inactive” in each case. In addition, the outcome in [2], in test [4], in test [6], in test [18], in test [8] and in test [9] was inactive. The compound was called inactive in test [10], in test [11] and in test [13].
